# In PubChem BioAssay (NCI):
# This is part of a sample that, as a whole, favours compounds with a hit. Of some 83,000 tested, about 20% had one in any assay.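 Values shown are percent growth following 48 h exposure of cells in 96-well plates to a single concentration of compound; below 10 was considered active.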 A number with no mark means an inactive call. Calls of active or inactive are those of the source.
# Assays:
# Experiment in all cases: NCI-60 one-dose screen, 48 h (100 = growth as untreated, 0 = no growth, -100 = all killed)
# Conditions in all cases: 10 µM unless noted
# SR leukemia = system: SR leukemia
# RPMI-8226 leukemia = system: RPMI-8226 leukemia
# OVCAR-8 ovarian = system: OVCAR-8 ovarian
# OVCAR-5 ovarian = system: OVCAR-5 ovarian
# OVCAR-4 ovarian = system: OVCAR-4 ovarian
# SK-OV-3 ovarian = system: SK-OV-3 ovarian
# IGROV1 ovarian = system: IGROV1 ovarian
# OVCAR-3 ovarian = system: OVCAR-3 ovarian
# HS 578T breast = system: HS 578T breast
# NCI/ADR-RES ovarian = system: NCI/ADR-RES ovarian
Structure (SMILES),growth (SR leukemia),growth (RPMI-8226 leukemia),growth (OVCAR-8 ovarian),growth (OVCAR-5 ovarian),growth (OVCAR-4 ovarian),growth (SK-OV-3 ovarian),growth (IGROV1 ovarian),growth (OVCAR-3 ovarian),growth (HS 578T breast),growth (NCI/ADR-RES ovarian)
COc1ccc2c(c1)c(-c1noc(C(=O)c3cn(C)c4ccc(Br)cc34)n1)cn2C,80.5%,95.4%,96.1%,107%,108%,99.5%,89.2%,111%,94.6%,102%
N#C/C(=C\c1ccc2ccccc2c1)c1cc2ccccc2[nH]1,23.5%,32.4%,46.5%,61.2%,88.3%,64%,48.1%,7.91% (active),25.8%,12.4%
COc1cnc2c(c1)C(=O)c1c-2n(CCCNCCO)c(=O)c2ccncc12,-4.25% (active),-4.03% (active),-6.28% (active),-0.667% (active),-4.81% (active),6.1% (active),15.6%,8.44% (active),23.5%,58.8%
Cc1ccc(-c2nc3nc(-c4ccc(F)cc4)nc(N4CCNCC4)c3o2)cc1,-29.5% (active),-47.2% (active),-50.1% (active),-14.6% (active),-77.1% (active),107%,42%,-94.7% (active),-5.74% (active),-19.1% (active)
CCN(CC)CCSc1nc(-c2ccccc2)c(C#N)c(=O)[nH]1,92.3%,119%,111%,108%,154%,90.8%,117%,116%,63.5%,58%
OB(O)c1cccc(-c2nc3ccc4[nH]ncc4c3c3c2CCCC3)c1,32.2%,53%,48.7%,78.3%,80.2%,7.93% (active),47.2%,73.9%,0.588% (active),87.6%
CCOC(=O)c1cn2ncnc(Oc3ccc(NC(=O)NC4CCCCC4)c(Cl)c3)c2c1C,73.8%,90.9%,74%,93.5%,-0.664% (active),108%,81.4%,109%,36.1%,59%
CCCNC(=O)Oc1ccc(/C(=C(/C)Cc2ccc(OC)cc2)c2ccc(OCCCN(C)C)cc2)cc1,8.47% (active),77.3%,86.5%,94%,85.2%,98.3%,91.1%,94.3%,72.3%,79.1%
CN1C(=O)/C(=C/c2cn(-c3ccccc3)nc2-c2ccccc2)SC1=S,109%,108%,105%,106%,106%,109%,107%,121%,100%,98.1%
CC(C)=CCC[C@](C)(O)[C@H]1CC[C@]2(C)[C@@H]1CC[C@@H]1[C@@]3(C)Cc4nccnc4C(C)(C)[C@@H]3CC[C@]12C,43.7%,43.2%,101%,89.9%,90.1%,84.1%,104%,90.3%,97.6%,83.6%
Cc1ccc(/C=C2\CN(C(=O)OC(C)(C)C)C/C(=C\c3ccc(C)cc3)C2=O)cc1,-13.1% (active),-25.8% (active),25%,112%,65.4%,104%,69.3%,7.18% (active),59.6%,76.3%
CCN1CC(=O)N(/N=C2\C(=O)Nc3ccccc32)C1=S,83.1%,96%,95.4%,97.2%,97.2%,78.4%,55.3%,98.1%,83%,103%
COC(=O)c1c2c(c[n+]([O-])c1C)C(=O)C(NCc1ccccc1)=CC2=O,2.6% (active),-24.5% (active),-2.43% (active),-79.9% (active),-97% (active),8.1% (active),-54.3% (active),-35.3% (active),-15.3% (active),-14.1% (active)
COc1ccccc1Nc1nc2c(s1)C1=CC[C@H]3[C@@H]4CC[C@H]([C@H](C)CCCC(C)C)[C@@]4(C)CC[C@@H]3[C@@]1(C)CC2,108%,111%,103%,106%,99.8%,101%,99.2%,103%,105%,96.1%
CCOC(=O)c1c(NC(=O)c2ccc(C(C)C)cc2)sc2c(CN(C)C)c(O)ccc12,-21.5% (active),-20% (active),89.1%,64.1%,87.2%,99.2%,72.5%,96.1%,86.2%,72.6%
COc1ccc2cc(-c3ccc(NC(C)=O)c(=O)o3)ccc2c1,88.2%,96.3%,97.1%,95%,101%,94.6%,108%,101%,93.8%,103%
CN(C)c1ccc(Nc2cc(-c3cccc(OC(F)(F)F)c3)nc3ccc(N4CCCC4)cc23)cc1,-14.6% (active),-33% (active),-26.6% (active),100%,-73.8% (active),98.6%,-17.9% (active),-49.7% (active),-1.71% (active),-30.2% (active)
CCOc1nc(-c2ccccc2)cc2c(O)c(C(=O)NN)[nH]c(=O)c12,90.8%,103%,109%,106%,100%,113%,55.2%,79%,87.6%,87.9%
O=C(CSc1nc2ccc([N+](=O)[O-])cc2[nH]1)Nc1cccc(C(F)(F)F)c1,14.5%,-11.8% (active),13.8%,63.5%,12%,27.1%,41%,20.7%,24.8%,21.9%
CS(=O)(=O)C1=CN(CCO)C(=O)N2CCCN=C12,115%,119%,108%,99.4%,115%,97.5%,102%,105%,97%,106%
O=CC1(C2(C=O)c3ccccc3-c3ccccc32)c2ccccc2-c2ccccc21,-32.3% (active),-24% (active),-49.9% (active),-40.9% (active),-76.4% (active),-65% (active),-76.4% (active),-74.7% (active),-4.62% (active),-14% (active)
COc1ccc(OC)c(-c2c(C#N)c(-c3cccs3)nc3c2c(-c2ccccc2)nn3-c2ccccc2)c1,106%,106%,101%,103%,111%,93.2%,99.2%,114%,87.7%,107%
CCc1n(Cc2ccc3ccccc3c2)cc[n+]1Cc1ccc2ccccc2c1,-28% (active),-23.1% (active),-4.85% (active),8.92% (active),2.44% (active),9.89% (active),-21.7% (active),-16.3% (active),4.38% (active),92.5%
CNc1nc(S(=O)c2ccc(C#N)cc2)nc2ccccc12 (stereo not given),29.4%,61%,87.8%,81.2%,68.6%,98.6%,86.3%,53.4%,79.9%,97.8%
CCNc1cc(-c2cccc(OC(F)(F)F)c2)nc2ccc(N3CCCC3)cc12,6.47% (active),-2.09% (active),5.54% (active),27.9%,14.5%,17.7%,27.1%,-18% (active),70.5%,0.328% (active)
COc1ccc(-c2nc3c(c(-c4ccccc4)nn3-c3ccccc3)c(-c3ccc(N4CCOCC4)cc3)c2C#N)cc1,110%,89.8%,105%,102%,106%,119%,109%,115%,106%,111%
O=C(CI)NC1Oc2ccccc2-c2oc(=O)c(-c3ccccc3)cc21 (stereo not given),-33.5% (active),-49.4% (active),-27.9% (active),12.8%,-40.3% (active),103%,-59% (active),-95.1% (active),44.3%,36.7%
